Some test systems named below: HCT-15 colon; HT29 colon; SNB-75 CNS; SNB-19 CNS; U251 CNS; PC-3 prostate; SK-MEL-5 melanoma; UACC-62 melanoma; LOX IMVI melanoma; SK-MEL-28 melanoma; SK-MEL-2 melanoma; EKVX NSCLC; SN12C renal; UO-31 renal; TK-10 renal; ACHN renal; CAKI-1 renal; A498 renal; CCRF-CEM leukemia; MOLT-4 leukemia.
Common to all, as to test: NCI-60 one-dose screen, 48 h (100 = growth as untreated, 0 = no growth, -100 = all killed)
What all share (settings): 10 µM unless noted

We go through four compounds from PubChem BioAssay (NCI).

“And” between values parts separate entries of the source, which are not always exact repeats. Identical values can stand only once. The panel holds about 83,000 compounds, 20% with a hit somewhere; the sample as a whole holds those more often.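 Single-dose data. Exposure time 48 hours. Values below 10 considered active.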 The source made the active and inactive calls.

For the compound `O=C(N/N=C/c1cccc2ccccc12)C1CC1`, the growth in the experiment with HCT-15 colon is 107% (inactive) and 113% (inactive); in the experiment with HT29 colon it was 102% (inactive) and 110% (inactive); in the experiment with SNB-75 CNS it was 90.9% (inactive) and 85% (inactive); in the experiment on SNB-19 CNS, 98.8% (inactive) and 95.1% (inactive); in the experiment with U251 CNS, 99.7% (inactive) and 100% (inactive); in the experiment with PC-3 prostate, 100% (inactive) and 102% (inactive). The growth in the experiment with SK-MEL-5 melanoma is 105% (inactive) and 96.6% (inactive); with UACC-62 melanoma, 92.3% (inactive) and 99.8% (inactive); in the experiment with LOX IMVI melanoma, 91.8% (inactive); in the experiment with SK-MEL-28 melanoma, 111% (inactive) and 104% (inactive); with SK-MEL-2 melanoma it was 98.6% (inactive) and 115% (inactive); in the experiment on EKVX NSCLC it was 72.5% (inactive) and 53% (inactive). Further, the growth is 104% (inactive) and 88.6% (inactive) with SN12C renal; 90.1% (inactive) and 102% (inactive) in the experiment on UO-31 renal; 131% (inactive) and 121% (inactive) with TK-10 renal; 127% (inactive) and 110% (inactive) in the experiment on ACHN renal; 108% (inactive) and 90% (inactive) with CAKI-1 renal; 102% (inactive) in the experiment on A498 renal. Besides, the growth is 88.3% (inactive) in the experiment with CCRF-CEM leukemia; 67.1% (inactive) and 113% (inactive) in the experiment on MOLT-4 leukemia.

Regarding `CCN(CC)CCCC(C)N(Cc1ccccc1)CC(O)c1ccc(Cl)cc1` (stereo not given), the growth was 101% (inactive) and 97.9% (inactive) with HCT-15 colon; 108% (inactive) and 92.5% (inactive) in the experiment with HT29 colon; 109% (inactive) and 90.6% (inactive) with SNB-75 CNS; 109% (inactive) and 107% (inactive) in the experiment with SNB-19 CNS; 105% (inactive) and 102% (inactive) with U251 CNS; 87.7% (inactive) and 93.2% (inactive) in the experiment on PC-3 prostate. In addition, the growth in the experiment on SK-MEL-5 melanoma was 100% (inactive) and 105% (inactive); in the experiment on UACC-62 melanoma, 95.8% (inactive) and 106% (inactive); with LOX IMVI melanoma, 99.7% (inactive) and 97.5% (inactive); in the experiment on SK-MEL-28 melanoma it was 109% (inactive) and 106% (inactive); in the experiment on SK-MEL-2 melanoma, 105% (inactive) and 103% (inactive); in the experiment with EKVX NSCLC, 106% (inactive) and 96.2% (inactive). The growth with SN12C renal was 100% (inactive) and 104% (inactive); in the experiment on UO-31 renal, 94.7% (inactive) and 90.9% (inactive); in the experiment on TK-10 renal it was 91.8% (inactive) and 90.4% (inactive); with ACHN renal, 117% (inactive) and 103% (inactive); with CAKI-1 renal it was 109% (inactive); with A498 renal it was 91% (inactive) and 116% (inactive). The growth in the experiment on CCRF-CEM leukemia is 103% (inactive) and 120% (inactive); in the experiment on MOLT-4 leukemia it was 107% (inactive) and 103% (inactive).

For `COc1cc(-c2nccc3cc4c(cc23)OCO4)cc(OC)c1OC`, the growth was 22.1% (inactive) and 27.9% (inactive) in the experiment with HCT-15 colon; 1.74% (active) and 5.6% (active) in the experiment with HT29 colon; 10.8% (inactive) and -9.99% (active) in the experiment with SNB-75 CNS; 38.3% (inactive) and 38.8% (inactive) with SNB-19 CNS; 40.6% (inactive) and 24.1% (inactive) in the experiment on U251 CNS; 29.5% (inactive) in the experiment on PC-3 prostate. For the same compound, the growth in the experiment on SK-MEL-5 melanoma is 6.67% (active); in the experiment on UACC-62 melanoma, 34.2% (inactive) and 28.3% (inactive); with LOX IMVI melanoma, 32.2% (inactive) and 29.6% (inactive); in the experiment on SK-MEL-28 melanoma, 57.5% (inactive) and 39.8% (inactive); in the experiment with SK-MEL-2 melanoma, 9.15% (active); in the experiment on EKVX NSCLC, 68.4% (inactive) and 63.5% (inactive). Moreover, the growth is 39% (inactive) and 47.3% (inactive) in the experiment on SN12C renal; 50.8% (inactive) and 44.4% (inactive) in the experiment with UO-31 renal; 44.9% (inactive) and 28.9% (inactive) in the experiment with TK-10 renal; 36.2% (inactive) and 40.2% (inactive) in the experiment with ACHN renal; 20% (inactive) and 30.8% (inactive) in the experiment on CAKI-1 renal; 41.3% (inactive) and 20.1% (inactive) in the experiment on A498 renal. The growth is 34.2% (inactive) and 34.4% (inactive) in the experiment with CCRF-CEM leukemia; 39.4% (inactive) and 17.7% (inactive) in the experiment on MOLT-4 leukemia.

For the compound `Cc1nn(-c2ccc(Cl)cc2)c2ncnc(N/N=C/c3ccccc3O)c12`, the growth was 31.9% (inactive) and 27.1% (inactive) in the experiment with HCT-15 colon; 20.1% (inactive) and 31.1% (inactive) in the experiment with HT29 colon; -15.1% (active) and 35.9% (inactive) in the experiment on SNB-75 CNS; 29.6% (inactive) and 23.7% (inactive) in the experiment on SNB-19 CNS; 13% (inactive) and 11.8% (inactive) in the experiment with U251 CNS; 41.6% (inactive) and 28.1% (inactive) with PC-3 prostate. The growth is -62.4% (active) and -60.4% (active) in the experiment on SK-MEL-5 melanoma; 13.5% (inactive) and -37.1% (active) in the experiment with UACC-62 melanoma; 35.1% (inactive) and 7.4% (active) in the experiment on LOX IMVI melanoma; 25.2% (inactive) and 14.5% (inactive) with SK-MEL-28 melanoma; 12.3% (inactive) and 36% (inactive) with SK-MEL-2 melanoma; 38.1% (inactive) and 5.43% (active) with EKVX NSCLC. The growth is 23.1% (inactive) and 4.76% (active) in the experiment on SN12C renal; 35.2% (inactive) and -11.4% (active) with UO-31 renal; 16.4% (inactive) and 36.7% (inactive) in the experiment on TK-10 renal; 16.5% (inactive) and 5.9% (active) in the experiment with ACHN renal; 13.5% (inactive) and 5.47% (active) with CAKI-1 renal; 78.5% (inactive) and 69.6% (inactive) in the experiment on A498 renal. Further, the growth was 6.41% (active) and -2.4% (active) in the experiment with CCRF-CEM leukemia; 9.43% (active) and 6.36% (active) in the experiment on MOLT-4 leukemia.
